Data taken from PubChem BioAssay AID493216 (National Center for Advancing Translational Sciences (NCATS), 2011).
The source made the active and inactive calls. Calls follow the shape of the full dose curve.

Target: Polyunsaturated fatty acid lipoxygenase ALOX12 (Homo sapiens) (UniProt P18054)
Assay: Inhibitors of 12-hLO (12-human lipoxygenase): Cuvette-Based Hit Assay for Validation of Followup Compounds
Conditions: purified 12-hLO, cuvette absorbance 234 nm
Protocol: The enzyme activity of 12-hLO was determined by a direct measurement of product formation by monitoring the absorbance at 234 nm in a 2 mL cuvette. IC50 values of inhibitors were obtained by measuring the enzymatic rate at a variety of concentrations (Carroll et al, Segraves et al). This assay was used to validate actives or inconclusive putative inhibitors identified in the primary screen (see related BioAssay AIDs). Assay Provider: Holman, T.R., University of California, Santa Cruz Screening Center PI: Austin, Christopher P. Screening Center: NIH Chemical Genomics Center
For control experiments, 2 mL of substrate buffer (10 uM arachidonic acid / 25 mM HEPES / 0.01% (v/v) Triton X-100, pH 8.0) was aliquoted in a cuvette with a magnetic stir bar. After equilibrium was ensured, an aliquot of inhibitor solvent was added (DMSO), and equilibrium was once again assured. The reaction was started by adding enzyme to the cuvette and the reaction was followed until completed. The inhibition experiments were performed as above, except the actual inhibitory compound was added instead of vehicle. To achieve an IC50, typically 5 concentrations of the inhibitor were studied. If the inhibitor concentration was constant, then five different reaction volumes were used. Step \ Parameter \ Value \ Description 1; UV-Vis; 234 nm; Equilibration 2; Reagent; 2 mL; Substrate buffer 3; UV-Vis; 234 nm; Equilibration 4; Reagent; varies; Compound 5; UV-Vis; 234 nm; Equilibration 6; Reagent; 50-200 nM; Enzyme 12-hLO 7; UV-Vis; 234 nm; Enzymatic reaction Step \ Notes 1; Blank cuvette to air. 2; 10 uM AA, 25 mM HEPES, 0.01% Triton X-100, pH 8. 3; No change in absorbance ensured. 4; Compound vehicle or compound in various concentrations depending on potency. 5; No change in absorbance ensured. 6; Enzyme concentration to achieve reaction rate between 0.02 and 0.04 AU/s. 7; Enzymatic reaction visualized until completion.

Polyunsaturated fatty acid lipoxygenase ALOX12 (Homo sapiens), sequence (P18054 whole entry, looked up): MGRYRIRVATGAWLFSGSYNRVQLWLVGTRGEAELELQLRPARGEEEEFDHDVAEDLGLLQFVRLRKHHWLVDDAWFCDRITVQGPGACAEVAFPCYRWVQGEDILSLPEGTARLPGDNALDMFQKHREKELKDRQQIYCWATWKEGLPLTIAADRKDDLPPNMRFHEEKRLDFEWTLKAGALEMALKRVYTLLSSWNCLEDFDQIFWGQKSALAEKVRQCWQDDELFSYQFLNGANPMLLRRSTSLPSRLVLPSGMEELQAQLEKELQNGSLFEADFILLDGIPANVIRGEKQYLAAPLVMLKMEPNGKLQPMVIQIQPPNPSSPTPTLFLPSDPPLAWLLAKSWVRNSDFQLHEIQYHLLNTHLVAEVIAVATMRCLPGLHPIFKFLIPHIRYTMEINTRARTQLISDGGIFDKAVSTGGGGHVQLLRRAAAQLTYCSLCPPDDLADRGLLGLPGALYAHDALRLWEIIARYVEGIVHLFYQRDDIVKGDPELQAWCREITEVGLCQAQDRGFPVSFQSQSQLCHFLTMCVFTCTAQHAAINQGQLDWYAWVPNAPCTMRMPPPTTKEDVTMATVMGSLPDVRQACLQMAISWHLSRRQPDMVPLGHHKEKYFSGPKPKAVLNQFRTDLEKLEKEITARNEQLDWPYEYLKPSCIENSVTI

Potency, active:
COc1ccc(NC2=NCC(Cc3ccc(Br)cc3)S2)cc1 (stereo not given) 36.6 µM, O=S(=O)(Nc1ccc(O)c(Sc2nc3ccccc3s2)c1)c1ccc(Cl)cc1 8.77 µM, COc1ccc(-c2n[nH]c(C(F)(F)F)c2-c2cc3ccccc3o2)c(O)c1 21 µM, Oc1ccc(-c2csc(-c3ccccc3)n2)cc1O 0.94 µM, Oc1ccc(C2=Nn3c(nnc3-c3ccco3)SC2)cc1O 33.3 µM, Cc1[nH]nc(-c2ccc(O)cc2O)c1-c1ccc(Cl)cc1 19 µM, COc1cc(CNc2ccc(N3CCCC3)cc2)ccc1OCc1ccccc1 25 µM, COc1cccc(-c2cnc(NCc3cc(Cl)ccc3O)n2C)c1 32.7 µM, Cc1ccc(NC(=O)Nc2cccs2)c(Cl)c1 22.4 µM, COc1ccc(C(Nc2ccccn2)c2c(NC(=O)c3ccco3)sc(C)c2C)cc1 (stereo not given) 23.2 µM, CCOC(=O)Cc1cc(=O)n(-c2nc3ccccc3s2)[nH]1 22.4 µM, CCc1cc(-c2[nH]ncc2-c2ccc3c(c2)OCO3)c(O)cc1O 22.2 µM, Oc1ccccc1-c1cc(-c2ccc3c(c2)OCCO3)n[nH]1 31.3 µM, Oc1ccc(-c2nc(-c3ccc(O)c(O)c3)cs2)cc1 0.7 µM, Cc1ccc(C(=O)/C=C/c2c[nH]c3ccccc23)cc1 34.6 µM, COc1cc(CNc2ccc(O)cc2)cc(Br)c1OCc1ccccc1F 24.1 µM, Cc1cc(Cl)cc(Cl)c1OCC(=O)NCc1ccco1 20.4 µM, COc1ccc2nc(NC(=O)c3cccc(OCc4c(C)noc4C)c3)sc2c1 36.7 µM, Cc1ccc(S(=O)(=O)Nc2ccc(NC(=O)Nc3cccc(C(F)(F)F)c3)cc2)cc1 35 µM, Cc1ccc(S(=O)(=O)Nc2nc(C)c(NC(=O)Nc3ccc(Cl)cc3Cl)s2)cc1 2.35 µM, CCc1cc(-c2n[nH]c(C)c2Oc2ccc(C(C)C)cc2)c(O)cc1O 20.2 µM, COc1ccc(/C=C/c2nc(-c3ccccc3O)n[nH]2)cc1 18.9 µM, CC(Oc1ccc(Cl)cc1Cl)C(=O)NC1=NN(c2ccccc2)C(=O)C1 (stereo not given) 15.5 µM, Oc1ccccc1-c1cc(-c2cccc(F)c2)n[nH]1 18.9 µM, O=C(/C=C/c1ccc(O)c(O)c1)c1ccc(S(=O)(=O)N2CCCCCC2)cc1 27.2 µM, Oc1ccc(Cl)cc1-c1cc(-c2ccco2)[nH]n1 21.5 µM, c1ccc(-c2nc(NCc3cccnc3)c3oc4ccccc4c3n2)cc1 14 µM, O=C(Nc1nnc(C2=COCCO2)o1)c1ccc(Cl)cc1 7.14 µM, O=C(Nc1nnc(-c2ccc(Cl)cc2)o1)c1ccccc1Br 18.3 µM, Cc1nc(N)sc1-c1csc(N(C)c2ccc(O)cc2)n1 15.6 µM, Cc1[nH]nc(-c2ccc(O)cc2O)c1Oc1ccccc1 27 µM, CSc1ccc(S(=O)(=O)Nc2ccc(S(=O)(=O)Nc3ccc(C)cc3)cc2)cc1 21.1 µM, CCOc1ccc(-c2[nH]ncc2Oc2cccc(OC)c2)c(O)c1 28.1 µM, COc1ccc(Cc2nc(C(=O)Nc3ccc(OC)cc3)cs2)cc1 35.8 µM, O=C(Nc1nnc(-c2ccccn2)o1)c1ccc(Br)cc1 3.26 µM, O=C(CSc1n[nH]c(-c2ccccc2)n1)c1ccc(O)c(O)c1 24.2 µM, Cc1ccc(C(=O)Nc2nnc(-c3ccco3)o2)cc1 6.52 µM, COc1ccc(-c2n[nH]c(C)c2-c2ccc(Cl)cc2)c(O)c1 19.4 µM, N#CC1=C(N)Oc2n[nH]c(-c3cccs3)c2C1C1CCCCC1 (stereo not given) 7.69 µM, CC1=NN(c2ccc(Cl)cc2)C(=O)C1C(c1ccccc1O)c1c(C)[nH]n(-c2ccc(Cl)cc2)c1=O (stereo not given) 18.9 µM
